Bioassay records (PubChem)
Shown are actives, neighbours in structure and some others; about 2.7% of the full set was active somewhere.
ANO1 block: inhibitors of mouse TMEM16A calcium-activated chloride channel; normalized B-score (activity score, 25-100; higher = stronger inhibition) at 10 µM; HEK293 TMEM16A/YFP iodide influx fluorescence, ionomycin; hit rate 1.2% among 310,000; Q8BHY3;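 active means ratio plate-corrected score three or more library SD toward inhibition, starting fluorescence score within five deviations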;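 further: score derived from kinetic fluorescence span divided by baseline fluorescence per well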
PP5 primary: inhibitors of human protein phosphatase 5 (PP5); P53041; purified PP5c, OMFP substrate fluorescence; inhibition, % at 6.7 µM; hit rate 0.18% among 320,000; AID 1987;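 active means inhibition above the campaign's mean inhibition across all tested compounds plus 3 SD, cut at about 9.5% in these data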
PREPL inh: inhibits the human prolyl oligopeptidase-like enzyme. Q4J6C6. recombinant PREPL, fluorescence polarization activity-based probe. inhibition, % at 5.96 µM. hit rate 0.68% among 320,000; in the data active means inhibition above about 43%
Target sequence (Q4J6C6 whole entry, looked up): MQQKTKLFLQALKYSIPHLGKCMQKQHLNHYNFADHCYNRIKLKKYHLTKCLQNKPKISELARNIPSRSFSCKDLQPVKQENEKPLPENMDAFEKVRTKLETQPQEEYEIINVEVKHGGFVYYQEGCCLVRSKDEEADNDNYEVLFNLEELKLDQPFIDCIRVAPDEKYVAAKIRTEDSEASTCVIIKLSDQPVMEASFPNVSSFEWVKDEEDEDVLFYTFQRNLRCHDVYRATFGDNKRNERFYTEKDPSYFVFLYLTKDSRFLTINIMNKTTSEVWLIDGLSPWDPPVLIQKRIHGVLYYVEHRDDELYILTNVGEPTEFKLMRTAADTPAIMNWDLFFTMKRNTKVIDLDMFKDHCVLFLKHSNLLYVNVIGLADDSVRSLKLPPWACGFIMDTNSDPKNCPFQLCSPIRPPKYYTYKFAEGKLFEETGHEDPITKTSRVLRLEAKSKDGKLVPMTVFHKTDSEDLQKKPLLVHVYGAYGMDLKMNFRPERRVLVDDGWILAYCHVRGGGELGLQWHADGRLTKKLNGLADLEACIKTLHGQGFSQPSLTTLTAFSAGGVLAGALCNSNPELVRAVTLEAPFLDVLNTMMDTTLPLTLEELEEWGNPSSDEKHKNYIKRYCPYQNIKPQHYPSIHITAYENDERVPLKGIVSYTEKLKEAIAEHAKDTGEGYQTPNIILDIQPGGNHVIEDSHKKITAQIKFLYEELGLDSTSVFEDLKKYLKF
DNA FID counter: counter-screen for HCV NS3 helicase inhibitors: DNA intercalator displacement; AID 1845; hit rate 0.17% among 290,000; inhibition, % at 7.9 µM; DNA fluorescent intercalator displacement, fluorescence; in the data active means inhibition above about 37%;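 further: higher means more ethidium bromide displaced from hairpin DNA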
TMEM16A act: activators or potentiators of mouse TMEM16A chloride channel | B-score at 10 µM | HEK293 TMEM16A/YFP-H148Q/I152L, iodide quench fluorescence; stronger effect = lower value | AID 623877 | hit rate 0.3% among 340,000;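 active means fluorescence-ratio B-score plate-corrected deviation score at least 3 library SD below zero, with starting fluorescence score within 5 deviations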;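 further: channel opened by trigger with iodide after compound preincubation; score built on the fluorescence ratio of max minus min over baseline; more negative score means more quench and so TMEM16A activation or potentiation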
PP1 counter: PP1-alpha (human) inhibition in PP5 counter-screen | P62136 | purified PP1alpha, OMFP fluorescence | inhibition, % at 6.7 µM | hit rate 0.9% among 320,000 | AID 2235;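 active means inhibition above the mean inhibition of all tested compounds plus 3 SD, computed separately for each screening campaign, cut at about 15% in these data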
Each line names hits and unclear results; the compound was inactive in the other large screens.

CCCOc1ccc(Br)cc1CSC(=N)N	ANO1 block 25
COc1ccc(CC(=O)Nc2ccc3c(c2)CCC3)cc1OC	ANO1 block 25
COc1ccc(-c2nnc3sc(COc4ccccc4)nn23)cc1	none
COc1ccc(C)cc1NC(=O)CSc1nnc(-c2ccc(C)cc2)o1	none
NC(N)=N/N=C/c1ccc(OCc2ccccc2)cc1	none
Fc1cccc(CSc2ccc3nnc(-c4cccnc4)n3n2)c1	none
CC(=O)/C(=C/Nc1ccc(Oc2ccccc2)cc1)c1ccccc1	none
CCOC(=O)c1c(CSC(=N)N)n(-c2ccc(Br)cc2)c2cc(Br)c(OC(C)=O)cc12	none (no result: ANO1 block, PP5 primary, PREPL inh, PP1 counter)
Cc1ccc(C)c(NC(=O)C2CCCN(S(=O)(=O)c3c(C)nn(C)c3C)C2)c1 (stereo unspecified)	none
O=S(=O)(Nc1cccc(-c2ccc(N3CCCCCC3)nn2)c1)c1ccccc1Cl	PP1 counter 17.3
CCOC(=O)c1cnc(SCC(=O)Nc2cc(C(F)(F)F)ccc2N2CCOCC2)nc1N	TMEM16A act -7.1
Cc1ccccc1SCC(=O)Nc1cc(C(F)(F)F)ccc1N1CCOCC1	ANO1 block 100 (no result: DNA FID counter)
CC12CCC(c3c(CO)nn(-c4ccccc4)c31)C2(C)C (stereo unspecified)	none
COc1ccc(C=C(c2nc3ccccc3s2)c2nc3ccccc3s2)cc1O	none
CN1Cc2c(N3CCOCC3)nc3sc(C(=O)c4ccc(Br)cc4)c(N)c3c2CC1(C)C	PREPL inh 68.3
Cc1ccc(C(=O)CC(=O)c2cc(Cl)ccc2O)cc1	none
O=[N+]([O-])c1ccc(/C=N/Nc2nc(NCc3ccccc3)nc(N3CCOCC3)n2)cc1	none
CCN(CC)S(=O)(=O)c1cc(C)ccc1NC(=S)Nc1cccnc1	ANO1 block 25
Cc1cc(SCC(=O)OCC(=O)N(C)c2ccccc2)nc2ccccc12	none (no result: DNA FID counter)
COc1ccc(S(=O)(=O)N2CCCCCC2)cc1C(=O)N(C)Cc1ccc(Cl)cc1Cl	TMEM16A act -22 (no result: DNA FID counter)
O=P(Cc1cccc2ccccc12)(c1ccccc1)c1ccccc1	none (no result: ANO1 block, PP5 primary, PREPL inh, DNA FID counter, PP1 counter)
CCc1ccc(NC(=O)NNC(=O)c2cc3ccccc3cc2O)cc1	PP1 counter 15
CN(Cc1cccs1)C(=O)CCCc1c[nH]c2ccccc12	TMEM16A act -6.3
O=C(COc1ccccc1)Nc1nnc(-c2ccccc2)o1	PP1 counter 15.4
O=C1CCC(=O)N1c1nc2nc(-c3ccccc3)cc(=O)n2[nH]1	TMEM16A act -24
COc1ccccc1-c1ccc(SCc2cccc(C)c2)nn1	ANO1 block 100
Cc1ccc(-c2c(C)n([O-])c3c([n+]2=O)CCCC3)cc1	none
Cc1ccc(C)c(OCC(=O)N(Cc2nnc(-c3ccccc3Cl)o2)C2CC2)c1	none (no result: DNA FID counter)
CC(C)c1cc(-c2cc(C(=O)NCc3ccccc3)on2)nc(NCC2CC2)n1	ANO1 block 100, TMEM16A act -6.6 (no result: DNA FID counter)
O=[N+]([O-])c1ccc(CSc2ccc(S(=O)(=O)N3CCOCC3)cn2)cc1	none (no result: ANO1 block, PP5 primary, PREPL inh, DNA FID counter, PP1 counter)
N#Cc1c(N2CCN(c3ccc([N+](=O)[O-])cc3)CC2)[n+](=O)c2ccc(Cl)cc2n1[O-]	none (no result: ANO1 block, PP5 primary, PREPL inh, DNA FID counter, PP1 counter)
CCN(Cc1ccccc1)C(c1ccc(C(F)(F)F)cc1)c1nnnn1C(C)(C)C (stereo unspecified)	PP1 counter 15
O=[N+]([O-])c1c(Nc2ccccc2O)cc(Cl)c2nonc12	ANO1 block 100 (no result: PP5 primary, PREPL inh, PP1 counter)
CCn1cc(C(=O)NCCCN(CC(C)C)CC(C)C)c(=O)c2cc(S(=O)(=O)N(C)C3CCCCC3)ccc21	TMEM16A act -13
CCOC(=O)N1CCN(C(=O)c2c[nH]c3ccc(S(=O)(=O)N(C)c4ccccc4C)cc3c2=O)CC1	none
COc1ccc(NC(=O)CSc2ccc3nnc(-c4cccnc4)n3n2)c(OC)c1	PREPL inh 45
COc1cccc(C2=CC(c3ccc(N(C)C)cc3)n3ncnc3N2)c1 (stereo unspecified)	PREPL inh 63 (no result: TMEM16A act)
Cc1ccc(S(=O)(=O)N2CCCCC2)cc1NC(=O)c1c(-c2ccccc2)noc1C	none (no result: ANO1 block, DNA FID counter)
O=C(CCNC(=O)C1CCN(S(=O)(=O)c2ccccc2)CC1)NCc1ccncc1	TMEM16A act -27.8
CN=C(Cc1ccccc1)C1=C(O)CC(C)(C)CC1=O	none
CCCCN(C)CCCNC(=O)c1cn(CC)c2ccc(S(=O)(=O)N3CCc4ccccc4C3)cc2c1=O	none
CC(NC(=O)CSc1nc2c(c(C(F)(F)F)n1)CCc1ccccc1-2)c1ccccc1 (stereo unspecified)	ANO1 block 100
CCCCC1(c2ccc(F)cc2)NC(=O)N(CC(=O)Nc2ccc(N3CCOCC3)cc2)C1=O (stereo unspecified)	none (no result: ANO1 block, PP5 primary, DNA FID counter, PP1 counter)
COc1cc(NC(=O)[C@@H]2CCCN(S(=O)(=O)c3cccc4cccnc34)C2)cc(OC)c1OC	ANO1 block 25 (no result: DNA FID counter)
Cc1cccc(NS(=O)(=O)c2cccc(C(=O)N3CCN(C/C=C/c4ccccc4)CC3)c2)c1	none (no result: ANO1 block, DNA FID counter)
CCOC(=O)C1(CCOc2ccccc2)CCN(Cc2ccc(-n3cccn3)cc2)CC1	ANO1 block 25
Cc1ccc(-n2[nH]c(C)c(/C=N/Nc3ccc([N+](=O)[O-])cc3[N+](=O)[O-])c2=O)cc1	ANO1 block 100
Cc1cnc(NC(=O)c2c(-c3ccccc3)noc2C)s1	none
CCc1cc(C(=O)Nc2nc(-c3ccccn3)cs2)sc1C	PP1 counter 16.4 (no result: ANO1 block, DNA FID counter)
O=C(Nc1ccc(Nc2ccncc2)cc1)c1ccc([N+](=O)[O-])cc1	TMEM16A act -6.1
CCn1cc(C(=O)NCCc2ccccc2)c(=O)c2cc(F)c(N3CCN(C)CC3)cc21	none
CCN(CC(=O)NCc1ccc(F)cc1)C(=O)C(C)Oc1cccc(Cl)c1 (stereo unspecified)	none (no result: ANO1 block, DNA FID counter)
O=[N+]([O-])c1cccc(/C=N/Nc2nc(NCc3ccccc3)nc(N3CCOCC3)n2)c1O	PP1 counter 17
CSc1cccc(NC(=O)N2CCCC(CNS(=O)(=O)Cc3ccccc3)C2)c1 (stereo unspecified)	none
COc1cc(C)nc(N2CCCC(C(=O)NC3CCC(C)CC3)C2)n1 (stereo unspecified)	none (no result: DNA FID counter, TMEM16A act)
O=C1NC[C@H](c2ccccc2)OC(=O)[C@H](Cc2ccc(F)cc2)C/C=C\C[C@H]1CC(=O)N(CCO)Cc1ccccc1	none (no result: ANO1 block, PP5 primary, DNA FID counter, PP1 counter)
CCOc1ccc(Nc2ccc([N+](=O)[O-])c3nonc23)cc1	ANO1 block 100
Cc1nc(SC(C)C(=O)NC2CCCC2)c2ccccc2n1 (stereo unspecified)	TMEM16A act -30.7 (no result: ANO1 block, DNA FID counter)
COc1ccc(Nc2nc(N3CCN(C)CC3)nc3ccccc23)c(OC)c1	DNA FID counter 46
COc1cc(/C=C/c2ccc3cccc(O)c3n2)cc(Br)c1OC	PP1 counter 15
CC(C)(C)c1ccc(C(=O)CC(=O)c2cc(Cl)ccc2O)cc1	ANO1 block 25
O=C(CSc1nc2ccc([N+](=O)[O-])cc2s1)NCC1CCCO1 (stereo unspecified)	none
CCCCCC(=O)Nc1cc(N(C)C)nc2ccccc12	none
